# Calls of active or inactive are those of the source. The calls were made as follows: active = hit-call score of the fitted dose curve at least 0.9, where 1 is the maximum; inactive = score below 0.9.
# Columns and labels:
# Settings in all cases: mRNA level, 48 h; actives raise or lower the signal
# BCL2L11 (gene 10018) = assay: LTEA_HepaRG_BCL2L11: Life Technologies and Expression Analysis (LTEA) Assay for Bcl-2 (BCL2L11) gene using HepaRG (AID 2283473)
# Method in brief: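 Read-out is BCL2L11 transcript level by qRT-PCR, normalized to three housekeeping genes and fitted bidirectionally against 0.5% DMSO vehicle. HepaRG cells received chemicals for 48 h in serum-free induction medium, 100 uM down in half-log dilutions.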
# [1] = read-out: Apolipoprotein A-V (APOA5) gene, APOA5 (gene 116519); assay: LTEA_HepaRG_APOA5: Life Technologies and Expression Analysis (LTEA) Assay for Apolipoprotein A-V (APOA5) gene using HepaRG (AID 2283474)
# Method in brief: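 Readout is APOA5 transcript level by qRT-PCR on Fluidigm dynamic arrays, normalized to three housekeeping genes. HepaRG cultures received chemicals for 48 h at up to 100 uM (half-log steps, 0.5% DMSO), with gain or loss scored relative to DMSO.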
# [2] = read-out: Apoptosis regulator Bcl-2 (Homo sapiens) (UniProt P10415); assay: LTEA_HepaRG_BCL2: Life Technologies and Expression Analysis (LTEA) Assay for Bcl-2 gene using HepaRG (AID 2283475)
# Method in brief: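 Each chemical was tested in duplicate on HepaRG cultures held in serum-free induction medium for 48 h, highest concentration 100 uM with half-log dilutions. Transcript levels came from multiplexed qRT-PCR, normalised to housekeeping genes; activity was scored in either direction relative to DMSO.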
# [3] = read-out: Bcl-2 (BID) gene, BID (gene 637); assay: LTEA_HepaRG_BID: Life Technologies and Expression Analysis (LTEA) Assay for Bcl-2 (BID) gene using HepaRG (AID 2283476)
# Method in brief: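 Assay used HepaRG hepatic cells treated 48 h in serum-free medium with half-log dilutions from 100 uM. Endpoint: BID mRNA, qRT-PCR, normalized to ACTB/GAPDH/POLR2A.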
# Caspase-3 (Homo sapiens) = Caspase-3 (Homo sapiens) (UniProt P42574); assay: LTEA_HepaRG_CASP3: Life Technologies and Expression Analysis (LTEA) Assay for cysteine-aspartic acid protease (CASP3) using HepaRG (AID 2283477)
# Method in brief: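 Read-out is CASP3 mRNA level by TaqMan qRT-PCR in human HepaRG cells after 48 h chemical exposure. Eight half-log concentrations topping at 100 uM were tested in 0.5% DMSO; gain or loss was fitted relative to DMSO.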
# [4] = read-out: Cytochrome P450 (CYP24A1), CYP24A1 (gene 1591); assay: LTEA_HepaRG_CYP24A1: Life Technologies and Expression Analysis (LTEA) Assay for Cytochrome P450 (CYP24A1) using HepaRG (AID 2283478)
# Method in brief: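 HepaRG, 48 h chemical exposure, 8-pt half-log CRC from 100 uM, 0.5% DMSO vehicle, duplicates. Endpoint: CYP24A1 mRNA by Fluidigm TaqMan qRT-PCR, normalized ACTB/GAPDH/POLR2A; gain/loss fit vs DMSO.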
# [5] = read-out: Cytochrome P450 (CYP1A2), CYP1A2 (gene 1544); assay: LTEA_HepaRG_CYP1A2: Life Technologies and Expression Analysis (LTEA) Assay for Cytochrome P450 (CYP1A2) using HepaRG (AID 2283479)
# Method in brief: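 CYP1A2 transcript induction or loss, quantified by Fluidigm qRT-PCR against three housekeeping genes, was fitted bidirectionally against 0.5% DMSO controls. Human HepaRG cells received eight half-log concentrations from 100 uM over 48 h.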
# [6] = read-out: cysteine-aspartic acid protease (CASP8), CASP8 (gene 841); assay: LTEA_HepaRG_CASP8: Life Technologies and Expression Analysis (LTEA) Assay for cysteine-aspartic acid protease (CASP8) using HepaRG (AID 2283480)
# Method in brief: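 CASP8 transcript measured by TaqMan qRT-PCR with ACTB/GAPDH/POLR2A normalization, after 48 h chemical exposure of HepaRG cells in serum-free induction medium. Eight concentrations, top 100 uM, half-log steps, 0.5% DMSO vehicle; fits in both directions versus DMSO.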
# [7] = read-out: Cytochrome P450 (CYP2B6), CYP2B6 (gene 1555); assay: LTEA_HepaRG_CYP2B6: Life Technologies and Expression Analysis (LTEA) Assay for Cytochrome P450 (CYP2B6) using HepaRG (AID 2283481)
# Method in brief: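 HepaRG cells plated 48 h, switched to serum-free induction medium, then dosed 48 h (8 points, half-log from 100 uM, 0.5% DMSO). RNA isolated; CYP2B6 expression measured by qRT-PCR; gain or loss fitted relative to DMSO.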
# [8] = read-out: Cytochrome P450 2C19 (Homo sapiens) (UniProt P33261); assay: LTEA_HepaRG_CYP2C19: Life Technologies and Expression Analysis (LTEA) Assay for CYP2C19 using HepaRG (AID 2283482)
# Method in brief: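 Transcript levels of CYP2C19 were quantified by qRT-PCR after HepaRG cells were treated for 48 hours with test chemicals up to 100 uM (eight half-log concentrations, 0.5% DMSO vehicle). Gain or loss of signal was fitted relative to DMSO.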
# CYP2C8 (gene 1558) = assay: LTEA_HepaRG_CYP2C8: Life Technologies and Expression Analysis (LTEA) Assay for CYP2C8 using HepaRG (AID 2283483)
# Method in brief: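 CYP2C8 expression measured by TaqMan qRT-PCR and normalized to three housekeeping genes. HepaRG cultures were treated for 48 h with an eight-point half-log series topping at 100 uM, vehicle 0.5% DMSO, duplicates; fitted both directions against DMSO.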
# CYP2C9 (gene 1559) = assay: LTEA_HepaRG_CYP2C9: Life Technologies and Expression Analysis (LTEA) Assay for CYP2C9 using HepaRG (AID 2283484)
# Method in brief: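 CYP2C9 transcript level, quantified by TaqMan qRT-PCR against three housekeeping genes, was fitted bidirectionally relative to 0.5% DMSO. HepaRG cultures were treated 48 h, in duplicate, at eight half-log concentrations topping at 100 uM.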
# CYP2E1 (gene 1571) = assay: LTEA_HepaRG_CYP2E1: Life Technologies and Expression Analysis (LTEA) Assay for CYP2E1 using HepaRG (AID 2283485)
# Method in brief: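 Assay uses 48 h exposure of HepaRG hepatic cells, eight concentrations to 100 uM. Expression of CYP2E1 is quantified by TaqMan qRT-PCR with ACTB, GAPDH and POLR2A normalization; curves fitted in both directions relative to vehicle.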
# CYP4A11 (gene 1579) = assay: LTEA_HepaRG_CYP4A11: Life Technologies and Expression Analysis (LTEA) Assay for CYP4A11 using HepaRG (AID 2283486)
# Method in brief: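 HepaRG, 48 h chem exposure, 8 conc (100 uM top, half-log), 0.5% DMSO vehicle; qRT-PCR readout, housekeeping-gene normalized; bidirectional curve fit vs DMSO baseline.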
# [9] = read-out: Cytochrome P450 3A4 (Homo sapiens) (UniProt P08684); assay: LTEA_HepaRG_CYP3A4: Life Technologies and Expression Analysis (LTEA) Assay for CYP3A4 using HepaRG (AID 2283487)
# Method in brief: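 CYP3A4 transcript measured by TaqMan qRT-PCR and normalized to three housekeeping genes after 48 h chemical exposure of human HepaRG cells. Top concentration 100 uM, half-log steps, 0.5% DMSO vehicle; gain or loss fitted against DMSO baseline.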
# [10] = read-out: DNA damage-inducible transcript 3 (DDIT3), DDIT3 (gene 1649); assay: LTEA_HepaRG_DDIT3: Life Technologies and Expression Analysis (LTEA) Assay for DNA damage-inducible transcript 3 (DDIT3) using HepaRG (AID 2283488)
# Method in brief: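 Eight-point concentration-response (100 uM highest, half-log dilutions) in HepaRG, 48 h, duplicate wells. Endpoint: qRT-PCR mRNA, normalized (ACTB, GAPDH, POLR2A), bidirectional fitting with DMSO as baseline.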
# [11] = read-out: Pro-epidermal growth factor (Homo sapiens) (UniProt P01133); assay: LTEA_HepaRG_EGF: Life Technologies and Expression Analysis (LTEA) Assay for Epidermal growth factor (EGF) using HepaRG (AID 2283489)
# Method in brief: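 HepaRG, 48 h dosing, 100 uM top, half-log x8, 0.5% DMSO. Readout: TaqMan qRT-PCR (Fluidigm array), housekeeping-normalized. Gain or loss of signal fit vs DMSO.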
# [12] = read-out: Early growth response protein 1 (EGR1) transcription factor, EGR1 (gene 1958); assay: LTEA_HepaRG_EGR1: Life Technologies and Expression Analysis (LTEA) Assay for Early growth response protein 1 (EGR1) transcription factor using HepaRG (AID 2283490)
# Method in brief: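 EGR1 transcript levels quantified by qRT-PCR (Fluidigm arrays) against three housekeeping genes after 48 h chemical exposure of HepaRG cells. Eight-point half-log series topping at 100 uM, 0.5% DMSO vehicle, analyzed for gain or loss.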
# [13] = read-out: adenosine kinase (ADK) gene, ADK (gene 132); assay: LTEA_HepaRG_ADK: Life Technologies and Expression Analysis (LTEA) Assay for adenosine kinase (ADK) gene using HepaRG (AID 2283471)
# Method in brief: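 HepaRG (human liver), 48 h chemical exposure, 8-pt half-log series, top 100 uM, 0.5% DMSO vehicle. Readout: ADK mRNA by qRT-PCR vs housekeeping genes; bidirectional curve fit relative to DMSO baseline.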
# Apoptosis regulator Bcl-2 (Homo sapiens), sequence (P10415 whole entry, looked up): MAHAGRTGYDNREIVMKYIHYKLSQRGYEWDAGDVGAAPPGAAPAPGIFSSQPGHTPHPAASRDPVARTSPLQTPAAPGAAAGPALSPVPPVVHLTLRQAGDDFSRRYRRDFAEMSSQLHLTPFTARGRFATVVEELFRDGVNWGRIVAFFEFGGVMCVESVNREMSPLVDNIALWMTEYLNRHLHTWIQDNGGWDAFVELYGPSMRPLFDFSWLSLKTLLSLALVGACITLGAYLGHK
# Cytochrome P450 3A4 (Homo sapiens), sequence (P08684 whole entry, looked up): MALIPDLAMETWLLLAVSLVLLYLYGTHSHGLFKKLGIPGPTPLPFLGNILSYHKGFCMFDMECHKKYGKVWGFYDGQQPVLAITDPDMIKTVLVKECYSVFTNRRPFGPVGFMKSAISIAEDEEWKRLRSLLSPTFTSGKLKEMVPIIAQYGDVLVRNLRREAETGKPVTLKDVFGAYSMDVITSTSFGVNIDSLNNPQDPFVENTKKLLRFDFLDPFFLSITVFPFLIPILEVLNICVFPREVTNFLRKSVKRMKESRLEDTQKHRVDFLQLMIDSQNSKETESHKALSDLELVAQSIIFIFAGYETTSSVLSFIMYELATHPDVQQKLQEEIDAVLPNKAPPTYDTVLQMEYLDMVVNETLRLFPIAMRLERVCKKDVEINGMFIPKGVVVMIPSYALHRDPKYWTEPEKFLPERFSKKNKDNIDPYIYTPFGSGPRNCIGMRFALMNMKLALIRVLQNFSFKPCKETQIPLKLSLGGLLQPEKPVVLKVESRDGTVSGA
# Caspase-3 (Homo sapiens), sequence (P42574 whole entry, looked up): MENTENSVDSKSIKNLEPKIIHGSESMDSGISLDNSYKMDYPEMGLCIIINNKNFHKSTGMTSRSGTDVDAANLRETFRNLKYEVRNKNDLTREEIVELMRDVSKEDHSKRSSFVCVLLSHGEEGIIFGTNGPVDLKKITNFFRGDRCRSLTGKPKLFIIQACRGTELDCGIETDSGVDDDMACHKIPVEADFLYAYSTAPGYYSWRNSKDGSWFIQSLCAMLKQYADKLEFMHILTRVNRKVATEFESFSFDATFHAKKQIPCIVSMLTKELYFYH
# Cytochrome P450 2C19 (Homo sapiens), sequence (P33261 whole entry, looked up): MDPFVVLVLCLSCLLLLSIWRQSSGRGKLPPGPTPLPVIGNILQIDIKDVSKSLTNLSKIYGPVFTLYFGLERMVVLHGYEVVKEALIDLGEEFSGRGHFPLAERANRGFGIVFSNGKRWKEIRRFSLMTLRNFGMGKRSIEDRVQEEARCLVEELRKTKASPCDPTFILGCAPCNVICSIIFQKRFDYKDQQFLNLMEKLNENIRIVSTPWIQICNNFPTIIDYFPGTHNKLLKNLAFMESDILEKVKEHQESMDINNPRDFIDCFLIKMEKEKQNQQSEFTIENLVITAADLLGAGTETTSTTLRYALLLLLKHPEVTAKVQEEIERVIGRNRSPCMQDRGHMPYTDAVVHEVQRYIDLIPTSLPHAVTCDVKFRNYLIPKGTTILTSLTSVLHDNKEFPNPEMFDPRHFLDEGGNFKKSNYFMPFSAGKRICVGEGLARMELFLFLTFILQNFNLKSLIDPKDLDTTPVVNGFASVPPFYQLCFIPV
structure (smiles),measurement,setting,value
CCN(CC)C(=O)c1cc(S(=O)(=O)Cc2ccccc2)c(N2CCC(c3ccccc3)CC2)cc1N(CC)CCN(C)C,AC50,BCL2L11 (gene 10018),25.7 µM (active)
same,AC50,[1],29.2 µM (active)
same,outcome,[2],inactive
same,outcome,[3],inactive
same,AC50,Caspase-3 (Homo sapiens),30.6 µM (active)
same,outcome,[4],inactive
same,AC50,[5],6.01 µM (active)
same,AC50,[6],30.8 µM (active)
same,AC50,[7],5.04 µM (active)
same,AC50,[8],4.25 µM (active)
same,AC50,CYP2C8 (gene 1558),4.92 µM (active)
same,AC50,CYP2C9 (gene 1559),5.05 µM (active)
same,AC50,CYP2E1 (gene 1571),26 µM (active)
same,AC50,CYP4A11 (gene 1579),30.5 µM (active)
same,AC50,[9],34.7 µM (active)
same,AC50,[10],22.9 µM (active)
same,outcome,[11],inactive
same,AC50,[12],28.8 µM (active)
CCCOC(=O)c1cc(O)c(O)c(O)c1,outcome,[13],inactive
same,outcome,BCL2L11 (gene 10018),inactive
same,outcome,[1],inactive
same,outcome,[2],inactive
same,outcome,[3],inactive
same,outcome,Caspase-3 (Homo sapiens),inactive
same,outcome,[4],inactive
same,outcome,[5],inactive
same,outcome,[6],inactive
same,AC50,[7],0.674 µM (active)
same,AC50,[8],0.793 µM (active)
same,outcome,CYP2C8 (gene 1558),inactive
same,outcome,CYP2C9 (gene 1559),inactive
same,AC50,CYP2E1 (gene 1571),21.6 µM (active)
same,AC50,CYP4A11 (gene 1579),6.67 µM (active)
same,AC50,[9],1.14 µM (active)
same,outcome,[10],inactive
same,outcome,[11],inactive
same,outcome,[12],inactive
CCCCCCCCOC(=O)c1cc(O)c(O)c(O)c1,outcome,[13],inactive
same,outcome,BCL2L11 (gene 10018),inactive
same,outcome,[1],inactive
same,outcome,[2],inactive
same,outcome,[3],inactive
same,outcome,Caspase-3 (Homo sapiens),inactive
same,outcome,[4],inactive
same,AC50,[5],39.5 µM (active)
same,outcome,[6],inactive
same,outcome,[7],inactive
same,outcome,CYP2C8 (gene 1558),inactive
same,outcome,CYP2C9 (gene 1559),inactive
same,outcome,CYP2E1 (gene 1571),inactive
same,outcome,CYP4A11 (gene 1579),inactive
same,outcome,[9],inactive
same,outcome,[10],inactive
same,outcome,[11],inactive
same,outcome,[12],inactive
